Data: PubChem BioAssay (NCATS)
Results filed as inconclusive are left out. A number with no mark means an inactive call. Activity calls are given as the source filed them. Calls come from the whole dose curve; as a rule, active = well fitted inhibition curve with a large enough effect; inconclusive = small, poorly fitted or top-dose-only effect; inactive = flat fitted curve, though single readings scatter.

tested on: MCC-26; test: qHTS assay to identify novel small-molecules to repurpose for Merkel cell carcinoma treatment (AID 1296009); settings: MCC and control cell lines, CellTiter-Glo viability, 72 h; series mostly up to 46 µM; activity change, negative = cytotoxicity: at the top concentration; note: nearly all actives have a fitted effect of over 60% in size
Text: MCC is a rare and aggressive neuroendocrine skin cancer with limited treatment options. Approximately 80% of MCCs have the Merkel cell polyomavirus (MCPyV) DNA integrated into the host genome (virus-positive: VP-MCC) and viral oncogenes drive oncogenesis. The remaining MCCs are virus-negative (VN-MCC) and are caused by UV mutagenesis. To identify novel treatments for VP-MCC and/or VN-MCC we screened three VP-MCC cell lines (WAGA, MKL-1, MKL-2), three VN-MCC cell lines (MCC-13, MCC-26, UISO), and four immortalized, non-transformed control cell lines (HaCaT, HEK293T, CRL7250, NIH-3T3) against ~2,400 compounds in the NCGC Pharmaceutical Collection (NPC) and ~1,900 compounds in the Mechanism Interrogation PlatE (MiPE). Using cell viability as a readout (CellTiter-Glo assay) we found both overlapping and distinct drugs that can be repurposed for the treatment of VP-MCC and VN-MCC.
A high-throughput screen was conducted in 1536-well white flat bottom plates (Corning) on a Kalypsys robotic system. Cell lines WAGA, MKL-1, MKL-2, MCC-13, MCC-26, UISO, HaCaT, HEK293T, CRL7250, and NIH-3T3 were screened against 2 small molecule annotated drug libraries NPC and MIPE in dose response (8 and 11 pt. respectively) measuring cell viability after 72 hours of incubation. […] A 1,536 pintool (Kalypsys) was used to transfer 23 nL of compound in DMSO to the 1,536-well assay plates. After 72 hr incubation at 37 degree celsius, 2.5 uL of CellTiter-Glo (Promega) was dispensed into each well using a BiorapTR. Plates were incubated at room temperature for 10 min, transferred to a ViewLux (PerkinElmer) and the luminescence was recorded using an exposure time of 2 seconds. Relative luminescence units (RLUs) were normalized to in-plate controls (no cells as a positive (cytotoxicity) control, DMSO as negative control) and the normalized data was processed using NCATS in-house software.
% is set by controls: 0 for no effect and ±100 for the full control effect.

Structure (SMILES) | activity change, negative = cytotoxicity | Potency
CC1(C)Cc2c(-c3ccccc3)c(-c3ccc(Cl)cc3)c(CC(=O)O)n2C1 | 11.4% | 
NNCCc1ccccc1 |  | inactive
CC1(C)SCCN(S(=O)(=O)c2ccc(OCC#CCO)cc2)[C@@H]1C(=O)NO | 2.58% | 
CC(C[N+](C)(C)C)OC(N)=O (stereo not given) |  | inactive
COc1ccc2nc(S(=O)Cc3ncc(C)c(OC)c3C)[nH]c2c1 (stereo not given) |  | inactive
CC[C@@H](C)[C@H](NC(=O)[C@H](CC1CCCCC1)NC(=O)c1ccno1)C(=O)N1CCC2(CCc3ccccc32)CC1 | -14.4% | 
CC(C)(Sc1ccc(CCN(CCCCC2CCCCC2)C(=O)NC2CCCCC2)cc1)C(=O)O | -15.8% | 
O=C1CCC(N2C(=O)c3ccccc3C2=O)C(=O)N1 (stereo not given) |  | inactive
OC[C@H](Cc1ccccc1)Nc1nc(Oc2ccc3c(c2)CCC3)nc2c1ncn2Cc1ccc(-c2ccccc2)cc1 | -4.87% | 
Cc1cn[nH]c1 | -0.581% | 
COc1ccccc1-c1cccc(-c2c(O)c3cc(C#N)c(Cl)cc3[nH]c2=O)c1 | -16.2% [at 92.7 µM] | 
CC(C)(C)OC(=O)CN(Cc1ccc(Cl)cc1)Cc1ccc([N+](=O)[O-])s1 | -0.649% | 
CN1CCN(CCCN2c3ccccc3Sc3ccc(C(F)(F)F)cc32)CC1 | -4.77% | 
COc1cc(Oc2ccnc3cc(OC)c(OC)cc23)ccc1NC(=O)NC(C)c1nccs1 (stereo not given) | -12.2% | 
C#Cc1cccc(Nc2ncnc3cc(OCCOC)c(OCCOC)cc23)c1 |  | inactive
O=C(c1cc(Cc2n[nH]c(=O)c3ccccc23)ccc1F)N1CCN(C(=O)C2CC2)CC1 | -6.27% | 
Cn1cnc2c(F)c(Nc3ccc(Br)cc3Cl)c(C(=O)NOCCO)cc21 | -0.068% | 
O=C(C1CC1)N1CC[C@@H](Cn2c(-c3ccc(-c4ccc5occc5c4)cc3)nc3cnccc32)C1 | -6.46% | 
Cc1cc(-c2ccc(CC(=O)Nc3ccc(-c4cccnc4)cc3)cc2)ccn1 | -18.3% | 
COc1ccc(CCN2CCN(CCCc3ccccc3)CC2)cc1OC | -7.24% | 

Structure (SMILES) | activity change, negative = cytotoxicity | Potency
CCn1cc(C(=O)O)c(=O)c2cc(F)c(N3CCNC(C)C3)c(F)c21 (stereo not given) |  | inactive
Cc1c(CCOc2ccc(C(=O)O)cc2)c2cc(Cl)ccc2n1C(c1ccccc1)c1ccccc1 | -5.04% | 
CCCS(=O)(=O)Nc1ccc(F)c(C(=O)c2c[nH]c3ncc(Cl)cc23)c1F | -12.3% | 
CC1(C)CNc2cc(NC(=O)c3cccnc3NCc3ccncc3)ccc21 | -14% | 
CCCC(CCC)C(=O)O |  | inactive
C[C@H](NC(=O)Cc1cc(F)cc(F)c1)C(=O)N[C@@H]1C(=O)N(C)c2ccccc2-c2ccccc21 | 0.168% | 
Cc1cnc(Nc2ccc(OCCN3CCCC3)cc2)nc1Nc1cccc(S(=O)(=O)NC(C)(C)C)c1 | -6.44% | 
Nc1cccc(S(=O)(=O)N2CCCN(S(=O)(=O)c3ccc4c(c3)OCCO4)CC2)c1 | -6.7% | 
CCCCCCCc1ccc(CCc2cccc(O)c2C(=O)O)cc1 | -8.48% | 
Cc1cc2c(F)c(Oc3ncnn4cc(OC[C@@H](C)O)c(C)c34)ccc2[nH]1 | -8.98% | 
CS(=O)(=O)c1ccc(C(=O)Nc2ccc(Cl)c(-c3ccccn3)c2)c(Cl)c1 | 1.8% | 
OC(CN1CCC(Cc2ccc(F)cc2)CC1)c1ccc(Cl)cc1 (stereo not given) |  | inactive
COc1ccc(C2=N[C@H](c3ccc(Cl)cc3)[C@H](c3ccc(Cl)cc3)N2C(=O)N2CCNC(=O)C2)c(OC(C)C)c1 | -14% | 
O=S(=O)(N=Cc1c(O)ccc2ccccc12)c1cccs1 | -8.99% | 
C[C@]1(c2nc3c(C(N)=O)cccc3[nH]2)CCCN1 | -18.4% | 
N#Cc1ccc(C(c2ccc(C#N)cc2)n2cncn2)cc1 | -4.27% | 
CCOC(=O)N[C@@H]1CC[C@@H]2[C@@H](C1)C[C@H]1C(=O)O[C@H](C)[C@H]1[C@@H]2C=Cc1ccc(-c2cccc(F)c2)cn1 | -18.1% | 
CCOc1cc(C=C2C(=O)N(c3ccccc3)N=C2C)cc(Cl)c1OCC(=O)OC | -15% | 
Cc1cccc(-c2nn(C(=S)Nc3ccccc3)cc2-c2ccnc3ccccc23)n1 | -0.324% | 
CCc1cncnc1N1CCN(Cc2nc3ccc(C(F)(F)F)cc3[nH]2)CC1 | -3.7% | 
